Data from PubChem BioAssay AID1159580 (chemical genetic matrix, 2015).
The campaign covered roughly 5,500 compounds. About 2,000 (36%) were called active. Roughly 18% stayed inconclusive and do not appear here. Cut-off read from the data, not from the text of the source: active = normalized growth mostly below about 0.91 (no sharp cut-off); inconclusive = no clear call, values can overlap the other calls; inactive = mostly above about 0.92. This is one part of the list.

Assay: chemical genetic growth profiling, strain panel (AID 1159580);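 note: tested at 20 µM; growth read once vehicle control cultures reached saturation at 30 °C; 1 = growth at the plate median or of vehicle wells; lower values mean less growth of the strain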
Conditions: growth OD

Measured: normalized growth

CNNC
inactive: S. cerevisiae deletion strains, locus YJR075W, strain HOC1, active compounds read low 1.02 | S. cerevisiae deletion strains, locus YKL009W, strain mrt4, active compounds read low 0.981 | S. cerevisiae deletion strains, locus YKL068W, active compounds read low 1.01 | S. cerevisiae deletion strains, locus YKL085W, strain MDH1 (second series), active compounds read low 1.01 | S. cerevisiae deletion strains, locus YKL085W, strain MDH1, active compounds read low 1.01 | S. cerevisiae deletion strains, locus YKL160W, strain elf1, active compounds read low 0.99 | S. cerevisiae deletion strains, locus YKL190W, strain CNB1, active compounds read low 1.02 | S. cerevisiae deletion strains, locus YKR001C, strain vps1, active compounds read low 1.01 | S. cerevisiae deletion strains, locus YKR026C, strain gcn3, active compounds read low 1.02 | S. cerevisiae deletion strains, locus YKR091W, strain srl3, active compounds read low 1.02 | S. cerevisiae deletion strains, locus YLL001W, strain dnm1, active compounds read low 1.02 | S. cerevisiae deletion strains, locus YLL026W, active compounds read low 1 | S. cerevisiae deletion strains, locus YLL041C, strain sdh2, active compounds read low 1.02 | S. cerevisiae deletion strains, locus YLR027C, strain aat2, active compounds read low 1.01 | S. cerevisiae deletion strains, locus YLR039C, strain RIC1, active compounds read low 1.09 | S. cerevisiae deletion strains, locus YLR058C, strain SHM2, active compounds read low 1.02 | S. cerevisiae deletion strains, locus YLR102C, strain apc9, active compounds read low 0.998 | S. cerevisiae deletion strains, locus YLR221C, strain rsa3, active compounds read low 1.01 | S. cerevisiae deletion strains, locus YLR258W, strain gsy2, active compounds read low 1.01 | S. cerevisiae deletion strains, locus YLR262C, strain YPT6 (second series), active compounds read low 1.01 | S. cerevisiae deletion strains, locus YLR262C, strain YPT6, active compounds read low 1.09 | S. cerevisiae deletion strains, locus YLR268W, strain sec22, active compounds read low 1.02 | S. cerevisiae deletion strains, locus YLR320W, strain mms22, active compounds read low 1.01 | S. cerevisiae deletion strains, locus YLR330W, strain CHS5, active compounds read low 1.02 | S. cerevisiae deletion strains, locus YLR342W, strain FKS1 (second series), active compounds read low 1.01 | S. cerevisiae deletion strains, locus YLR342W, strain FKS1, active compounds read low 1.01 | S. cerevisiae deletion strains, locus YLR357W, strain rsc2, active compounds read low 0.986 | S. cerevisiae deletion strains, locus YLR370C, strain arc18, active compounds read low 1.01 | S. cerevisiae deletion strains, locus YLR371W, strain rom2, active compounds read low 1 | S. cerevisiae deletion strains, locus YLR384C, strain iki3, active compounds read low 1.01 | S. cerevisiae deletion strains, locus YLR418C, strain cdc73, active compounds read low 0.997 | S. cerevisiae deletion strains, locus YML016C, strain PPZ1, active compounds read low 1.02 | S. cerevisiae deletion strains, locus YML032C, strain rad52, active compounds read low 0.97 | S. cerevisiae deletion strains, locus YML120C, strain ndi1, active compounds read low 1.03 | S. cerevisiae deletion strains, locus YML124C, strain tub3, active compounds read low 1.01 | S. cerevisiae deletion strains, locus YMR058W, strain fet3, active compounds read low 1.01 | S. cerevisiae deletion strains, locus YMR078C, strain ctf18, active compounds read low 0.994 | S. cerevisiae deletion strains, locus YMR125W, strain sto1, active compounds read low 1 | S. cerevisiae deletion strains, locus YMR129W, active compounds read low 0.999 | S. cerevisiae deletion strains, locus YMR205C, strain PFK2, active compounds read low 1.02 | S. cerevisiae deletion strains, locus YMR223W, strain ubp8, active compounds read low 1 | S. cerevisiae deletion strains, locus YMR231W, strain pep5, active compounds read low 1.01 | S. cerevisiae deletion strains, locus YMR263W, strain SAP30, active compounds read low 1.03 | S. cerevisiae deletion strains, locus YMR307W, strain GAS1, active compounds read low 1.04 | S. cerevisiae deletion strains, locus YNL067W, strain RPL9B, active compounds read low 1.03 | S. cerevisiae deletion strains, locus YNL071W, strain lat1, active compounds read low 0.989 | S. cerevisiae deletion strains, locus YNL128W, strain TEP1, active compounds read low 1.03 | S. cerevisiae deletion strains, locus YNL153C, strain GIM3, active compounds read low 1.03 | S. cerevisiae deletion strains, locus YNL209W, strain ssb2, active compounds read low 1.01 | S. cerevisiae deletion strains, locus YNL233W, strain BNI4, active compounds read low 1.03 | S. cerevisiae deletion strains, locus YNL248C, strain rpa49, active compounds read low 1.03 | S. cerevisiae deletion strains, locus YNL250W, strain rad50, active compounds read low 0.997 | S. cerevisiae deletion strains, locus YNL271C, strain bni1, active compounds read low 1.01 | S. cerevisiae deletion strains, locus YNL298W, strain CLA4, active compounds read low 0.994 | S. cerevisiae deletion strains, locus YNL307C, strain MCK1, active compounds read low 0.998 | S. cerevisiae deletion strains, locus YNL322C, strain KRE1 (second series), active compounds read low 1.02 | S. cerevisiae deletion strains, locus YNL322C, strain KRE1, active compounds read low 1.03 | S. cerevisiae deletion strains, locus YNR049C, strain mso1, active compounds read low 1 | S. cerevisiae deletion strains, locus YNR052C, strain pop2, active compounds read low 0.994 | S. cerevisiae deletion strains, locus YOL006C, strain TOP1, active compounds read low 1.08 | S. cerevisiae deletion strains, locus YOL012C, strain htz1 1.09 | S. cerevisiae deletion strains, locus YOL147C, strain pex11, active compounds read low 0.995 | S. cerevisiae deletion strains, locus YOR001W, strain rrp6, active compounds read low 1.02 | S. cerevisiae deletion strains, locus YOR061W, strain CKA2, active compounds read low 1.02 | S. cerevisiae deletion strains, locus YOR069W, strain VPS5, active compounds read low 1.01 | S. cerevisiae deletion strains, locus YOR070C, strain gyp1, active compounds read low 1.01 | S. cerevisiae deletion strains, locus YOR080W, strain dia2, active compounds read low 0.99 | S. cerevisiae deletion strains, locus YOR083W, strain WHI5, active compounds read low 1.01 | S. cerevisiae deletion strains, locus YOR106W, strain vam3, active compounds read low 1.02 | S. cerevisiae deletion strains, locus YOR136W, strain idh2, active compounds read low 0.994 | S. cerevisiae deletion strains, locus YOR144C, strain elg1, active compounds read low 1 | S. cerevisiae deletion strains, locus YOR184W, strain ser1, active compounds read low 1 | S. cerevisiae deletion strains, locus YOR265W, strain rbl2, active compounds read low 1.02 | S. cerevisiae deletion strains, locus YOR270C, strain vph1, active compounds read low 1.1 | S. cerevisiae deletion strains, locus YOR290C, strain snf2, active compounds read low 1.03 | S. cerevisiae deletion strains, locus YOR316C, strain cot1, active compounds read low 1.01 | S. cerevisiae deletion strains, locus YPL051W, strain arl3, active compounds read low 1 | S. cerevisiae deletion strains, locus YPL055C, strain LGE1, active compounds read low 1.06 | S. cerevisiae deletion strains, locus YPL078C, strain atp4, active compounds read low 1.01 | S. cerevisiae deletion strains, locus YPL106C, strain sse1, active compounds read low 1 | S. cerevisiae deletion strains, locus YPL240C, strain hsp82, active compounds read low 1.01 | S. cerevisiae deletion strains, locus YPL241C, strain CIN2, active compounds read low 1.02 | S. cerevisiae deletion strains, locus YPR119W, strain clb2, active compounds read low 1 | S. cerevisiae deletion strains, locus YPR141C, strain kar3, active compounds read low 1.01 | S. cerevisiae deletion strains, locus YPR163C, strain tif3, active compounds read low 0.994 | S. cerevisiae deletion strains, locus YPR167C, strain met16, active compounds read low 1 | S. cerevisiae deletion strains, strain wtn01, active compounds read low 1.02 | S. cerevisiae strains, strain wild type, active compounds read low 1.01
